Screens from PubChem BioAssay.
Most compounds without a hit are left out; they make up all but 0.36% or so of the library.
CXXC DNA block: qHTS Fluorescence Polarization Assay for Inhibitors of MLL CXXC domain - DNA interaction; Histone-lysine N-methyltransferase 2A (Homo sapiens), Q03164; MLL-CXXC / FITC-HOXA9 DNA fluorescence polarization; Potency, µM (series often up to 115 µM), without a hit: at the highest dose activity change, negative = inhibition, usual class: inhibitors; 290,000 compounds, 0.037% hits; AID 2662, 2010; active = well fitted inhibition curve with a large enough effect in the polarisation, with a control signal flat, not every such curve was filed as active; inconclusive = small, poorly fitted or top-dose-only effect, or effect the other way, or a change in a side signal; inactive = no such curve, though single readings can be large or run the other way; the % refers to the polarisation; also: potency is read from the fitted curve at half-maximal effect
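Steps: dispense CXXC domain solution (7 uM) → pin compounds or unlabeled HOX-A9 DNA control → 5 min ambient → add FLSN-HOX-A9 solution (50 nM) → spin → 30 min ambient → fluorescence polarization. Tris pH 7.5/NaCl/DTT/BSA buffer.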
Menin MLL FP TR: qHTS Assay for Inhibitors Targeting the Menin-MLL Interaction in MLL Related Leukemias: Competition With Texas Red Labeled MLL-derived Mutant Peptide; Potency, µM (top dose mostly 61.6 µM), without a hit: at the top dose FP activity change, negative = inhibition, actives largely listed as inhibitors; Menin + Texas Red MLL mutant peptide, fluorescence polarization; AID 1768, 2009; 270,000 compounds, 0.23% hits; O00255; active = well fitted inhibition curve with a large enough effect in the polarisation, with a control signal flat, not every such curve was filed as active; inconclusive = small, poorly fitted or top-dose-only effect, or effect the other way, or a change in a side signal; inactive = no such curve, though single readings can be large or run the other way; the % refers to the polarisation; also: potency is read from the fitted curve at half-maximal effect; % of control where 0% means no effect
Menin-MLL FL inh: qHTS Assay for Inhibitors Targeting the Menin-MLL Interaction in MLL Related Leukemias: Competition With Fluorescein Labeled MLL-derived Peptide; Fluorescence polarization, fluorescein-MLL peptide displacement from menin; FP activity change, % at 61.4 µM; 290,000 tested, under 10 active; AID 1766, 2009; active = well fitted curve in the direction sought with a large enough effect in the polarisation, not every such curve was filed as active; inconclusive = small, poorly fitted or top-dose-only effect, or effect the other way, or a change in a side signal; inactive = no such curve, though single readings can be large or run the other way; the % refers to the polarisation; also: % of control where 0% means no effect
TRb SRC2 PPI: qHTS for Inhibitors of the Interaction of Thyroid Hormone Receptor and Steroid Receptor Coregulator 2 | 280,000 compounds, 0.065% hits | Thyroid hormone receptor beta (Homo sapiens), P10828 | Potency, µM (series often up to 106 µM), inactives show at the highest dose activity change, negative = inhibition, hits mostly inhibitors | TRbeta-SRC2 peptide binding, fluorescence polarization; receptor liganded with 1 µM T3; active = well fitted inhibition curve with a large enough effect; inconclusive = small, poorly fitted or top-dose-only effect, or effect the other way;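 also: potency is read from the fitted curve at half-maximal effect; plate controls were bound peptide for no effect and peptide without receptor for full effect; nearly all actives have a fitted effect of over 50% in size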
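TRb LBD 0.6 uM + Texas Red SRC2 peptide 20 nM, 1 uM T3, Tris buffer w/ 5% DMSO; compound pinned, 5 h RT; FP read ex 555/em 632; normalized to unbound and bound controls.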
TexasRed fluor: Total Fluorescence Counterscreen for Inhibitors of the Interaction of Thyroid Hormone Receptor and Steroid Receptor Coregulator 2 | TRb/SRC2 Texas Red total fluorescence interference | Potency, µM (top dose mostly 106 µM), for the others: at the highest dose fluorescence change, negative = quenching | 280,000 compounds, 0.29% hits | AID 1479, 2009; active = well fitted curve in either direction with a large enough effect; inconclusive = small, poorly fitted or top-dose-only effect; also: potency is read from the fitted curve at half-maximal effect; % is scaled to controls: 0 for no effect and ±100 for the full control effect
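Human TRβ ligand-binding domain (0.6 uM) and Texas Red SRC2 peptide (20 nM) in Tris buffer with 1 uM T3 and 5% DMSO were incubated with pinned compound for 5 hr at ambient temperature. Total fluorescence was computed as S + 2P (555/632 nm).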
Numbers without * were called inactive; ? = inconclusive; / = not tested or not shown; [ ] = dose if it differs, or a comment.

SMILES | CXXC DNA block | Menin MLL FP TR | Menin-MLL FL inh | TRb SRC2 PPI | TexasRed fluor
C=C1c2cccc(O)c2C(O)=C2C(=O)[C@]3(O)C(O)=C(C(N)=O)C(=O)C(N(C)C)C3C(O)C12 (some centres not stated) | / | ? | -2.3 | 11.4% | 39.8µM*[quencher]
COc1ccc(/C=C2\CCn3c2nc2cc(C(=O)O)ccc2c3=O)cc1OC | 13.1% | ? | -1.3 | -1.1% | -0.9%
Cc1ccccc1C1CC(=O)Oc2ccc(C(C)(C)C)cc21 (configuration not stated) | / | -4.5%[94.6 µM] | 5.7[94.6 µM] | 6.4% | -0.2%
CC1(C)C(=O)Nc2ccccc2N1C(=O)CSc1nc(-c2ccccc2)cs1 | 4.5% | -14.0% | ? | -8.1%[53 µM] | 31.6µM*[quencher]
CC(C)(C)[C@H](O)[C@H](Cc1ccc(Cl)cc1)n1cncn1 | / | / | / | -2.4%[201 µM] | -0.5%[201 µM]
COC(=O)CSc1nnc(-c2ccc(NS(=O)(=O)c3ccccc3)cc2)o1 | -10.0% | -8.1% | -1.0 | -1.9% | -0.1%
N#CC1(C#N)C(c2ccccc2)OC23CCCCC2C1(C#N)C(=N)O3 (configuration not stated) | ? | -10.2% | ? | 44.7µM* | ?
CCOc1ccc(-c2ccc(/C=C3/C(=N)N4C(C)=CSC4=NC3=O)o2)c([N+](=O)[O-])c1 | -6.1% | ? | -0.2 | ? | 79.4µM*[quencher]
Cc1ccccc1OCC(=O)Nc1ccc(S(=O)(=O)Nc2ncccn2)cc1 | / | / | / | -8.2% | 10000µM*[quencher]
Cc1cc(C)cc(-n2nnnc2SCC(=O)Nc2nc(-c3ccc(Cl)cc3)cs2)c1 | -4.1% | 28.2µM* | 5.8 | 1.5% | 0.0%
CC(=O)OCCNc1cc(N2CCN(C)CC2)c2noc3c2c1C(=O)c1ccccc1-3 | ? | ? | ? | 44.7µM* | 50.1µM*[fluorescent]
COc1ccc(-c2cc(=O)c3c(O)cc(O[C@H]4OC(COC5OC(C)C(O)C(O)[C@H]5O)C(O)C(O)C4O)cc3o2)cc1O (some centres not stated) | 11.8% | 25.1µM* | 1.4 | -3.2% | -6.0%
O=C(Nc1cccc(Cl)c1)c1cc(-c2ccc3c(c2)OCO3)on1 | / | / | / | -7.6% | 5.7%
Cc1ccc(NC(=O)c2cc3c([nH]c2=O)CC(C)(C)CC3=O)c(C)c1 | / | / | / | -5.2% | 4.0%
O=C(CSc1cn(CC(=O)N2CCOCC2)c2ccccc12)Nc1ccccc1F | / | / | / | 1.9% | -1.6%
O=c1oc2ccc3ccccc3c2cc1-c1nnc(Nc2ccc(F)cc2)s1 | / | / | / | -7.6% | -32.9%
C/C(=N\NC(=O)c1cc(-c2cccnc2)nc2ccccc12)c1ccccc1O | -6.2% | ? | 13.9 | -18.8%[53 µM] | 3.16µM*[quencher]
O=C(O)/C=C/C(=O)Nc1ccc(SC(F)(F)C(F)(F)C(F)(F)F)cc1 | ? | 0.3% | 2.8 | 31.6µM* | 0.1%
CCc1cccc2c1NC1(CCCC1)CC2C (configuration not stated) | -6.0% | ? | 9.3 | 28.2µM* | ?
Cc1oc(-c2ccccc2F)nc1CSCC(=O)NCCc1ccccc1 | / | / | / | -27.5% | 0.126µM*[quencher]
Cc1ccc(NCN2C(=O)C3C4C=CC(C4)C3C2=O)cc1 (configuration not stated) | -3.3% | -0.3% | 5.1 | -7.3% | -0.6%
COC(=O)c1ccc(N)c(N=CC2=C(O)CC(C)(C)CC2=O)c1 | 2.9% | -16.3% | -19.0 | 0.3% | -0.9%
CCOc1ccc(CNC(=O)c2ccc3c(c2)sc2nc(-c4ccc(OC)cc4)cn23)cc1 | / | / | / | -0.1% | 39.8µM*[quencher]
COc1cccc([C@H]2Oc3ccc(OC)cc3/C(=N\OC[C@@H](O)[C@@H]3O[C@@H]4OC(C)(C)O[C@@H]4[C@H]3O)[C@@H]2O)c1 | / | 0.5%[11.7 µM] | -2.6[11.7 µM] | -0.4%[11.2 µM] | 1.2%[11.2 µM]
N=C1CCC(=N)c2c1c(O)c1ccccc1c2O | ? | / | ? | 31.6µM* | 44.7µM*[fluorescent]
SMILES | CXXC DNA block | Menin MLL FP TR | Menin-MLL FL inh | TRb SRC2 PPI | TexasRed fluor
CCOc1ccc(NC(=O)CCc2nnc3n(C)c(=O)c4sccc4n23)cc1 | / | / | / | 29.9%[53 µM] | 0.0355µM*[quencher]
O=C(N/N=C/c1ccncc1)c1ccccn1 | -9.1% | 100µM* | -14.0 | / | /
CCCCCCCCCCCCCC(=O)OC | / | / | / | -4.4%[201 µM] | 2.3%[201 µM]
O=C(OCC(=O)c1ccc[nH]1)c1ccccc1 | 13.5% | -4.5% | 8.3 | -6.3% | -1.4%
CCOc1ccc(C2c3[nH]c4ccccc4c3CCN2C(=O)CSc2ccccc2)cc1 (configuration not stated) | / | / | / | -16.1% | 2.82µM*[quencher]
O=C(COC(=O)c1cc([N+](=O)[O-])ccc1NCCO)c1ccccc1 | 10.1% | ? | 2.5 | -6.7% | 100µM*[quencher]
C/C(=N/NC(=O)c1cc2ccccc2cc1O)C1C(=O)c2ccccc2C1=O | -13.3% | ? | 12.1 | 20.1% | 39.8µM*[quencher]
COc1ccc(/C=C2\CCn3c2nc2cc(C(=O)O)ccc2c3=O)cc1O | 30.4% | ? | 3.8 | ? | 0.316µM*[quencher]
Cc1nn(C)c(C)c1CN(C)C(=O)C1(C)CC1(Br)Br (configuration not stated) | 12.1% | 2.5% | 5.9 | -11.1% | -0.7%
N#Cc1c(C#N)c(O)c2ccccc2c1O | ? | ? | ? | 3.7% | -1.3%
Cc1cc2nnc(SCC(=O)Nc3ccc(F)c(Cl)c3)n2c2ccccc12 | / | / | / | 10.0% | -2.0%
COc1cc(-c2nc3sccn3c2Nc2c(C)cccc2C)ccc1O | / | / | / | -4.6% | 0.004µM*[quencher]
O=C(O)c1cc(=O)c2c3nc4ccccc4oc-3cc(=O)c2[nH]1 | -11.8% | 39.8µM* | 9.4 | / | /
CCCCCCCCCC(C)=O | / | / | / | 6.9%[201 µM] | -3.8%[201 µM]
CCOc1ccc(CNC(=O)c2ccc3c(c2)sc2nc(-c4ccccc4)cn23)cc1 | / | / | / | -5.6% | -1.8%
Cc1ccc(-n2c(C)cc(=O)cc2C)c(C)c1 | 1.0% | -3.6% | 2.9 | -17.7% | -1.5%
COc1ccccc1N1CCN(CC2CN3C(=O)N(C)c4ccccc4C3=N2)CC1 (configuration not stated) | / | / | / | -1.7% | -1.8%
CC1(C)CC(N)CC(C)(CN)C1 (configuration not stated) | / | / | / | -2.3%[201 µM] | -1.5%[201 µM]
Cc1ccc(C(=O)N/N=C/c2ccc(-c3cccc(Cl)c3)o2)cn1 | 5.9% | / | 5.2 | 4.9% | -0.1%
Cc1ccc(-c2cn3c(n2)sc2cc(C(=O)NCCCN4CCCCC4)ccc23)cc1 | / | / | / | -2.6% | -7.5%
CCCCCCCCCCCCCCO | / | / | / | 6.3%[201 µM] | 0.3%[201 µM]
O=c1[nH]nc(CNc2ccc(O)cc2)c2ccccc12 | 20.7% | ? | 8.7 | 28.2µM* | 44.7µM*[fluorescent]
COc1ccc(NC(=O)/C(C#N)=C/c2ccc(OCc3ccccc3F)cc2)cc1 | 5.7% | 17.8µM* | 9.6 | -1.9% | 0.7%
Cc1ccc2oc(C(=O)Nc3ccc(S(=O)(=O)N(C)c4ccccc4)cc3)cc(=O)c2c1 | / | / | / | -10.1% | 100µM*[quencher]
Cc1ccc(-n2cc(C(=O)OCc3ccc(F)c(F)c3)c3ccccc3c2=O)cc1 | / | / | / | -1.7% | 4.6%
